Mtb hypoxia inh: PubChem AID 1159583; M. tuberculosis hypoxia-regulated fluorescent reporter, fluorescence; fluorescence inhibition, % (concentration not given with the values); 300,000 tested, 0.1% active; in the data active = fluorescence inhibition mostly above about 23%, no sharp cut-off; inactive = mostly below about 17%
CCHFV vOTU inh: CCHFV vOTU protease inhibitors, primary screen, biochemical, Pep-AMC substrate, fluorescence. inhibition, % at 11.5 µM. 370,000 tested, 0.55% active. AID 651958, 2012; in the data active = inhibition above about 30%; also: 0% = vehicle wells with enzyme and 100% = no enzyme wells
PfHsp40 yeast: rescue of yeast from PfHsp40 toxicity, primary screen, S. cerevisiae, ATP luminescence; S. cerevisiae expressing PfHsp40, growth rescue; growth rescue, % at 12.5 µM; 340,000 tested, 0.68% active; in the data active = growth rescue above about 28%, passing the limit was not always enough;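 also: yeast W303a lacking pdr1 and pdr3 grown in galactose medium; growth measured after three days at 30 °C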
Sa RN4220 lethal: growth inhibition of S. aureus RN4220, primary screen, OD600. 16 h. inhibition, % (concentration not given with the values). 330,000 tested, 0.33% active. AID 1259311, 2017; in the data active = inhibition above about 85%;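 also: plate controls were untreated cells for no effect and reference antibiotic for full effect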
Sa ugtP lethal: growth inhibition of ugtP-null S. aureus, primary screen, RN4220 ugtP deletion, OD600. 16 h. AID 1259309, 2017. 330,000 tested, 0.54% active. growth inhibition, % (concentration not given with the values); in the data active = growth inhibition above about 68%;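 also: plate controls were untreated wells for no effect and antibiotic for full effect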
Vc quorum ag: inducers of Vibrio cholerae quorum light production without autoinducers, primary screen, BH1578 luxS cqsA deficient, single point; AID 588436, 2011; V. cholerae BH1578 lux reporter, luminescence, 6 h; activation, % at 18.7 µM; 350,000 tested, 0.16% active; in the data active = activation mostly above about 9.7%, no sharp cut-off
* = called active by the depositor; i = inactive; x = no result given. This is a sample that favours compounds with a hit; in the whole collection about 1.7% have one here.

SMILES | Mtb hypoxia inh | CCHFV vOTU inh | PfHsp40 yeast | Sa RN4220 lethal | Sa ugtP lethal | Vc quorum ag
CC1(C(=O)OCC(=O)Nc2ccc3ccccc3c2)CC1(Cl)Cl (stereo not given) | 4 | -6 | 46* | 5 | 2 | -1
CC1(C)CC(=O)C(C2C3=C(CC(C)(C)CC3=O)Oc3c(Br)cc(Br)cc32)=C(O)C1 (stereo not given) | 4 | -3 | 55* | 24 | 37 | i
O=C(CCNC(=O)c1ccc([N+](=O)[O-])cc1)Nc1ccccc1N1CCCC1 | -1 | 7 | 0 | 2 | 3 | -2
COc1cc2c(cc1OC)-c1cc3ccc(OC)c(OC)c3c[n+]1CC2 | 4 | 21 | -1 | 3 | -2 | 4
CN(C(=O)c1ccc(NC(=O)Cc2cccc(NC(=O)C3CCN(C(=O)C4CCCC4)CC3)c2)cc1)C1CCCC1 | 3 | 2 | 1 | 3 | 3 | i
O=C1C=C(c2cc(Cl)cc(Cl)c2)CC(c2ccc3c(c2)OCO3)C1 (stereo not given) | 2 | x | x | 1 | 5 | x
CC(C)(C)c1ccc(OCc2ccc(C(=O)NN=Cc3ccc(O)c(O)c3)cc2)cc1 | 10 | x | x | 47 | 94* | x
COc1cccc(NC(=O)CN(C)C(=O)c2cccnc2Nc2cccc(C(F)(F)F)c2)c1 | 11 | x | 299* | -14 | -9 | -2
C=CC1=C(C(=O)O)N2C(=O)C(NC(=O)Cc3ccccc3)C2SC1 (stereo not given) | x | -20 | 0 | 101* | 101* | i
N#C/C(=C(/O)COC(=O)Cc1c[nH]c2ccccc12)c1nc2ccccc2[nH]1 | x | 2 | 80* | x | x | x
O=C1c2ccccc2NC(c2cccc([N+](=O)[O-])c2)N1O (stereo not given) | 16 | -8 | 3 | 7 | 0 | i
Cc1c(C(=O)NCCSCc2c(F)cccc2Cl)cnn1-c1ccc(Cl)cc1 | x | -2 | 132* | x | x | 0
CCc1ccc(OCc2n[nH]c(=S)n2Cc2ccccc2)cc1 | -3 | 8 | 101* | 13 | -2 | i
O=C(/C=C/c1cccs1)NC(=S)Nc1ccc(C(=O)O)cc1 | x | 10 | 1 | x | x | i
CN(C)C=Nc1nccc(-c2cccs2)n1 | -14 | x | x | 1 | -4 | x
Clc1ccc2c(NN=Cc3cccnc3)ccnc2c1 | -5 | x | x | 3 | 9 | x
COc1ccc(NC(C)C(=O)NN=Cc2ccc([N+](=O)[O-])s2)cc1 (stereo not given) | 43* | x | x | 17 | 22 | x
CCOc1ccc(C=Nn2c(C)nnc2C)cc1OC | 2 | x | x | 0 | -1 | x
Cc1ccc(C(=O)NC(=S)Nc2ccc(N3CCN(C(=O)c4ccco4)CC3)cc2)cc1 | 4 | -2 | 0 | 5 | 91* | 0
CC(=NNC(=O)c1c(Cl)cnn1C)c1cccnc1 | 7 | x | x | 1 | 6 | x
Cc1ccc(C(=O)c2c3ccccc3[n+]([O-])n2C(C)C(N)=O)cc1 (stereo not given) | 4 | x | x | 5 | -3 | x
CCCCCc1nc2c(c(=O)c3ccccc3n2C)c(=O)n1C1CCCCCC1 | -2 | -12 | 10 | 99* | 100* | i
COCCCNC(=O)c1ccc2c3c(onc13)-c1ccccc1C2=O | 11 | x | 2 | 80 | 18 | -1
CCc1sc(C(=O)Nc2ccccc2N2CCOCC2)cc1C | 3 | 11 | 107* | 9 | 7 | -2
CNCC1Oc2c(NS(=O)(=O)c3cccs3)cccc2C(=O)N(C(C)CO)CC1C (stereo not given) | 4 | x | x | 3 | -8 | x
SMILES | Mtb hypoxia inh | CCHFV vOTU inh | PfHsp40 yeast | Sa RN4220 lethal | Sa ugtP lethal | Vc quorum ag
CCOC(=O)C1(CCc2ccccc2)CCN(C(=O)c2cccc(C)n2)CC1 | 3 | 15 | -1 | 4 | -1 | -1
COc1ccc(OC)c(C=NNC(=O)CNC(=O)c2ccc(S(=O)(=O)N3CCOCC3)cc2)c1 | -7 | x | x | -2 | 0 | x
CCOC(=O)C1=C(C)NC(C)=C(C(=O)OCC)C1c1cccc([N+](=O)[O-])c1 | x | 9 | x | x | x | -1
CC(=O)c1ccc(NC(=S)Nc2ccc(Br)c(Cl)c2)cc1 | 7 | 4 | -1 | 100* | 100* | 0
O=C(c1ccc(Cl)cc1)C(CN1CCCC1)c1ccccc1 (stereo not given) | 14 | 6 | -1 | 67 | 87* | -1
Cc1ccccc1Nc1cc2ccccc2c(=O)[nH]1 | x | x | 0 | -10 | 5 | -1
CCCCC(=O)NC(c1ccco1)c1cc(Cl)c2cccnc2c1O (stereo not given) | 12 | 5 | 360* | 23 | 5 | 0
COc1ccc(C=NNc2cc(C)nc(-n3nc(C)cc3C)n2)cc1 | -12 | x | x | 13 | -9 | x
O=C(O)c1cccc2c1-c1ccccc1/C2=N\Nc1ccccc1 | x | 13 | x | x | x | 0
CN(C)S(=O)(=O)c1ccc(C(=O)OCC(=O)Nc2ccc3c(c2)OCO3)cc1 | 21* | -2 | -1 | 5 | 5 | i
Cc1cccc(Oc2cc([N+](=O)[O-])cc3c2C(=O)Nc2ccccc2O3)c1 | 1 | 12 | 0 | 98* | 97* | 0
O=Cc1c(OCc2ccccc2)ccc2ccccc12 | -10 | -5 | 100* | 0 | 35 | 0
CC/C(=N/NC(=O)c1ccccc1O)c1c(C)[nH]n(-c2ccccc2)c1=O | x | 7 | 399* | x | x | i
CCn1cc(C(=O)Nc2ccccc2)c(=O)c2ccc(C)nc21 | 0 | x | x | 9 | 1 | x
CCOC(=O)c1c(-c2ccc(F)cc2)csc1NC(=O)c1c(-c2ccccc2)noc1C | x | -10 | 32* | x | x | 0
Cc1c(N=C2C=C(Br)C(=O)C(Br)=C2)c(=O)n(-c2ccccc2)n1C | 8 | 20 | 0 | 5 | 10 | 0
C=C1CCC2C(C)(C)C(O)CC[C@@]2(C)C1COc1cc(=O)oc2ccccc12 (stereo not given in full) | 0 | x | x | 3 | 6 | x
COc1ccc(CCNC(=O)CC(C)=NNC(=O)C(c2ccccc2)c2ccccc2)cc1OC | -1 | x | x | 0 | 5 | x
C/C(=C1/SC(N2CCCC2)=NC1=O)c1ccc(Br)cc1 | 76* | 14 | 1 | -5 | -13 | -1
O=C(c1ccccc1)[C@@H]1[C@@H](C(=O)c2ccc(F)cc2)[C@@]2(C(=O)Nc3ccccc32)[C@H]2c3ccccc3C=CN12 | x | 84* | 2 | x | x | 0
Cn1c(SCC(=O)NNC(=O)c2ccccc2O)nnc1-c1ccccc1 | 19 | 4 | 106* | 3 | 4 | 0
Clc1ccc2[nH]c3c(c2c1)CCc1cn[nH]c1-3 | -8 | -5 | 1 | 98* | 79 | 5
O=c1c2c(-c3ccc([N+](=O)[O-])cc3)csc2nc2n1CCC2 | 36* | 7 | -1 | 5 | -4 | i
CCOc1ccc(N(CC(=O)NN=Cc2ccccn2)S(=O)(=O)c2ccc(Cl)cc2)cc1 | 0 | x | x | -1 | 2 | x
Cc1cc(/C=C2\Sc3ccccc3N2C)cc(C)[n+]1CC1CCCO1 (stereo not given) | x | 17 | 3 | 100* | 101* | 0
COc1ccc(C(OC)[C@@]2(Cc3ccc(O)cc3)N=C(N)N(C)C2=O)cc1 (stereo not given in full) | 9 | x | x | 7 | 1 | x
